Bioassay records from PubChem.
Hits are enriched below; roughly 2.2% of the tested compounds scored in any of these assays.
BaF3 tox: counter-screen for JAK2V617F inhibitors: parental Ba/F3 viability inhibitors. CellTiter-Glo ATP luminescence. inhibition, % at 5.6 µM. hit rate 1.1% among 220,000. AID 1486;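 active = inhibition above a per-campaign cutoff, the mean inhibition of all tested compounds plus 3 SD, cut at about 27% in these data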
aSyn 5UTR inh: 5' untranslated region of α-synuclein, MLPCN primary screen. alpha-synuclein 5'UTR reporter, inhibitor activity. inhibition, % (tested at 7.5 µM). AID 1813. hit rate 0.82% among 300,000; in the data active = inhibition above about 60%;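 note: H4 neuroglioblastoma cells stably carrying SNCA 5'UTR luciferase fusion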
IEC-6 cytotox: counter-screen for KLF5 inhibitors: cytotoxicity in IEC-6 cells. AID 1825. IEC-6 cytotoxicity, luminescence viability. inhibition, % at 5 µM. hit rate 0.78% among 290,000; in the data active = inhibition above about 22%
APP 5UTR inh: APP translation inhibition | SH-SY5Y APP 5'UTR-luciferase reporter, luminescence | inhibition, % at 2 µM | hit rate 0.82% among 190,000 | AID 1285;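 active = inhibition above a set limit, derived from the sample mean plus 3 SD, cut at about 45% in these data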
Ba/F3 V617F tox: loss of viability in JAK2V617F-driven Ba/F3 cells. AID 1446. hit rate 1.1% among 220,000. inhibition, % at 5.6 µM. Ba/F3 EpoR-JAK2V617F viability, ATP luminescence;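 active = inhibition above the campaign mean plus 3 SD over all tested compounds, cut at about 24% in these data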;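 note: cytokine-independent growth of Ba/F3 cells driven by EpoR plus mutant JAK2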
KLF5 inhibitor: suppresses KLF5 promoter-driven expression | DLD-1 KLF5 promoter-luciferase reporter, luminescence | inhibition, % at 5 µM | hit rate 0.23% among 290,000 | AID 1700;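 active = inhibition above a per-plate limit of that plate's mean compound inhibition plus 3 SD, cut at about 60% in these data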;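 note: higher means less KLF5 promoter-driven luciferase light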
A number is an active result; 0 = inactive; - = not tested or not shown.

SMILES	BaF3 tox	aSyn 5UTR inh	IEC-6 cytotox	APP 5UTR inh	Ba/F3 V617F tox	KLF5 inhibitor
Cc1ccc2c(c1)c(C)cc[n+]2Cc1ccccc1	70	0	0	0	94	0
COc1ccc(C2CC(C)(c3ccc(OC)cc3OC)Nc3ccccc3N2)c(OC)c1 (configuration not stated)	72	0	0	0	62	0
Cc1ccc(-n2nc3c(c2NC(=O)C(C)C)CS(=O)(=O)C3)cc1	-	0	0	-	-	0
CCc1ccccc1OCC(=O)Nc1nc(-c2cccnc2)cs1	0	70.2	0	0	0	0
Nc1nc2c(ncn2[C@H]2C[C@H](O)[C@@H](CO)O2)c(=O)[nH]1	-	0	-	-	-	-
Cc1ccc(NC(=O)c2cc3ccccc3oc2=N)cc1	-	82	0	-	-	0
O=C(C/C=N/OCc1ccc(Cl)cc1)c1cnc(-c2ccccc2)s1	0	0	0	0	0	0
Cc1ccc(S(=O)(=O)N2CCCOC2CNC(=O)C(=O)NC2CCCC2)cc1 (configuration not stated)	-	0	0	-	-	0
CN1CCN(c2ccc([N+](=O)[O-])cc2C(=O)c2ccc(Br)cc2)CC1	0	67.4	0	69.3	0	0
O=C(O)CCCCCNC(=O)CSc1nnc(-c2ccco2)n1-c1ccccc1	-	0	0	-	-	0
CC1CCCN(c2ncnc3c2cnn3-c2ccc(Cl)cc2)C1 (configuration not stated)	-	98	-	-	-	-
CN(C)c1ccc(/C=C/c2cc[n+](C)cc2)cc1	71	0	0	0	94	0
Cc1ccc(-c2cn3nc(C)c(C)nc3n2)cc1	0	72.7	0	0	0	0
Cc1ccc(NC(=O)CCC(=O)NNC(=S)Nc2ccccc2)c(C)c1	0	0	0	0	0	0
CCc1ccc(OCC(=O)N2CC(C(N)=O)Oc3ccccc32)cc1 (configuration not stated)	-	0	0	-	-	0
COc1ccc(-c2nc(NC(=O)CCNC(=O)c3ccco3)sc2C)cc1	28	0	0	0	0	0
Cc1ccc(C)c(N=Nc2ccc(O)c3ncccc23)c1	0	0	0	0	0	0
O=C(OCc1nc(-c2ccccc2)oc1COC(=O)c1ccco1)c1ccco1	54.1	0	0	0	0	0
O=C(O)c1ccccc1C(=O)Nc1ccc(Oc2ccc3ccccc3c2)cc1	38	0	0	0	46	0
CCN(CC)c1ccc(C2=NNC(=O)CC2C)cc1[N+](=O)[O-] (configuration not stated)	0	98.5	0	0	0	0
CCC/C(O)=C1\C(=O)CC(C)(C)CC1=Nc1ccc(OC)cc1OC	0	0	0	86.4	0	0
CCOC(=O)c1cccc(NC(=O)Nc2ccc(OCC)cc2)c1	0	0	0	0	0	0
COc1ccccc1C(=O)Nc1ccc2c(c1)nc(CCNC(C)=O)n2C	0	0	0	0	0	0
CN1/C(=C\C(=O)COC(=O)CNC(=O)c2ccccc2F)C(C)(C)c2ccccc21	0	0	0	-	0	0
CCCSc1ccc2nc(-c3ccccc3)cn2c1	0	111	0	0	0	0
SMILES	BaF3 tox	aSyn 5UTR inh	IEC-6 cytotox	APP 5UTR inh	Ba/F3 V617F tox	KLF5 inhibitor
NC(=O)C1CCN(C(=O)CCC(=O)c2ccc(F)cc2)CC1	-	0	0	-	-	0
Cn1c(N2CCN(C(c3ccccc3)c3ccccc3)CC2)nc2ccccc21	-	0	0	-	-	0
CCOC(=O)c1cnc2sc3c(n2c1=O)CCCC3	64	-	0	0	72	0
Cc1scc(C(=O)N/N=C/c2ccc([N+](=O)[O-])o2)c1C	-	85	0	-	-	0
COc1cccc(C(C)NC(=O)C2CCCC2)c1 (configuration not stated)	-	0	0	-	-	0
O=C(C1CC(=O)N(c2ccc(Cl)cc2)C1)N1CCC(c2nc3ccccc3[nH]2)CC1 (configuration not stated)	-	0	-	-	-	-
O=C(N/N=C/c1ccccc1)c1[nH]c2ccc(Br)cc2c1-c1ccccc1	0	0	0	88	0	0
O=C(CSc1nnc(Cn2nnc3ccccc32)o1)N(Cc1ccc(F)cc1)c1ccccc1	41.3	0	0	0	0	0
CC(=O)c1cc2c(cc1NS(=O)(=O)c1ccc3c(c1)OCCO3)OCO2	0	0	0	0	0	0
CC(C)(C)c1ccc(C(=O)NNc2ncccc2-n2cccc2)cc1	0	0	0	-	0	0
COc1cc(S(=O)(=O)N2CCCN(C)CC2)ccc1NC(C)=O	-	0	0	-	-	0
COC(=O)c1sc(S(=O)(=O)N2CCCCC2C(=O)O)c(C(=O)OC)c1C (configuration not stated)	0	0	0	59	0	0
COc1cc(/C=C/c2cccc[n+]2C)ccc1OCC(=O)Nc1cccc(Cl)c1	-	0	0	-	-	0
Nc1ccc(-c2cc3ccccc3oc2=O)cc1	-	106	0	-	-	0
COc1ccc(/C=N/NC(=O)c2c(C)nc3ccc(Br)cn23)cc1OC	0	0	0	-	0	0
Nc1nc2ncc(CNc3ccc(C(=O)N[C@@H](CCC(=O)O)C(=O)O)cc3)nc2c(=O)[nH]1	-	0	0	-	-	0
COCCn1c(C)cc(C(=O)COC(=O)c2cccc(O)c2)c1C	0	67	0	-	0	0
CCCCN(CCCC)S(=O)(=O)c1ccc(C(=O)Nc2nnc(CSC)o2)cc1	0	0	0	0	0	0
C/C(=N\NC(=O)c1cc(-c2cccnc2)nc2ccccc12)c1ccccc1O	0	85.7	0	56.0	0	0
CCN(CC(=O)NC1CCCC1)S(=O)(=O)c1ccc(Br)cc1	-	0	0	-	-	0
COc1cc(/C=N/NC(=O)c2csc3c2CCCC3)cc(OC)c1O	0	0	0	0	0	0
CC(=O)C1=C(O)C(=O)N(Cc2ccccc2)C1c1ccccc1F (configuration not stated)	37	0	0	0	0	0
Cc1ccc(S(=O)(=O)NCc2ccncc2)c(C)c1C	84	0	0	0	55	0
CCOC(=O)N1CCN(c2ncnc3c2[nH]c2ccc(F)cc23)CC1	42	0	0	0	0	0
CCn1c(=O)c2c(nc3n2CC(C)CN3CCc2ccccc2)n(C)c1=O (configuration not stated)	0	0	0	0	0	0
O=C(CCN1CCOCC1)NNC(=O)Nc1cccc([N+](=O)[O-])c1	-	0	0	-	-	0
CCOC(=O)N1CCN(C(=O)CN(c2ccc(Oc3ccccc3)cc2)S(C)(=O)=O)CC1	34.1	0	0	0	0	0
N#C/C(=C\c1ccc(N2CCOCC2)o1)c1ccccc1	30	0	0	0	0	0
Cc1ccsc1C(=O)NCCc1c[nH]c2ccccc12	-	0	0	-	-	0
Cc1cccc(N=Nc2ccc(O)c3ncccc23)c1	0	73.0	0	72.4	0	0
